High-throughput results (PubChem BioAssay)
This is one part of a sample in which hits are shown more often than they occur.
RMI-FANCM inh: RMI-FANCM interaction inhibition; FP signal (polarization) at 33 µM; Fluorescence polarization, RMI core complex with F-MM2 peptide; stronger effect = lower value; AID 1159607; 70,000 tested, 0.58% active; in the data active means FP signal below about 40
Starred values were filed as active, the others as inactive; ! = not confirmed by another sample.

SMILES	RMI-FANCM inh
O=C1NC(=S)/C(=C/c2ccc(-c3ccccc3[N+](=O)[O-])o2)S1	9*
O=C1/C(=C/c2ccc(Cl)cc2)Oc2cc(O)ccc21	-17
O=c1c2cnn(-c3ccccc3)c2nnn1/N=C\c1ccc([N+](=O)[O-])cc1	43
O=C(CSc1nnc(-c2ccccc2F)o1)Nc1nccs1	102
Cc1ccc(S(=O)(=O)CCC(=O)Nc2sc3c(c2C(N)=O)CCC(C)C3)cc1 (stereo not given)	83
CSc1nc2ccc(NC(=O)NC(=O)c3ccccc3[N+](=O)[O-])cc2s1	53
CCOC(=O)c1ccc(NC(=O)CCc2c(C)[nH]c(=O)[nH]c2=O)cc1	64
CC(=O)ON1C(=O)c2cccc3cccc(c23)C1=O	52
O=C(CSc1nc2ccccc2o1)N1CCOCC1	72
CCOC(=O)N1CCc2c(sc(NC(=O)c3ccc(Br)s3)c2-c2nc3ccccc3s2)C1	6*
Cc1nn(S(=O)c2ccc3ccccc3c2)c(C)c1Sc1ccc(Cl)cc1 (stereo not given)	65
Cc1onc(-c2ccccc2)c1C(=O)NNC(=O)C1CC1	61
COc1cccc2cc(C(=O)Nc3nnc(-c4ccc5c(c4)OCO5)o3)oc12	65
COc1cc(OC)cc(C(=O)NC(=S)Nc2ccc3nc(C)sc3c2)c1	55
Cc1cccc2c1Oc1nc(-c3ccccc3)nc(SCC(=O)Nc3ccc4c(c3)OCCO4)c1C2	87
Cc1n[nH]c(=S)c2c1cnn2-c1ccccc1	69
CC(C)Oc1ccc(NC(=O)CCc2ccccc2)cc1	65
Cn1c(=NC(=O)c2ccc(C#N)cc2)sc2cc3c(cc21)OCO3	81
O=c1nc2s/c(=C/c3ccccn3)c(=O)n2nc1-c1ccccc1	21*
COCCN1CCCc2ccc(NC(=O)c3cc(C)cc(C)c3)cc21	65
O=c1ccc2cc(N=Cc3cc(Cl)cc(Cl)c3O)ccc2o1	30*
COc1cc(C)c(C)cc1S(=O)(=O)NCC(c1ccsc1)N1CCc2ccccc2C1 (stereo not given)	78
NC(=O)C1CCN(C(=O)CCc2nc3sc4c(c3c(=O)[nH]2)CCCCC4)CC1	42
Cc1cc(NC(=O)C2CCCC2)n(-c2nc3c(cnn3-c3ccc(F)cc3)c(=O)[nH]2)n1	65
O=C(CSc1ccc(-c2ccc(-n3ccnc3)cc2)nn1)NCC1CCCO1 (stereo not given)	54
SMILES	RMI-FANCM inh
O=C(O)Cc1csc(Nc2cccc(C(F)(F)F)c2)n1	68
CCOC(=O)Cn1cnc2c(oc3nc(-c4ccccc4)cc(-c4ccccc4)c32)c1=O	71
CCC(CC)COC(=O)C(C#N)c1nc2ccccc2nc1N1CCCCC1 (stereo not given)	48
CCOC(=O)c1c(-c2ccccc2)oc2c1cc(OC(=O)c1cc(OC)cc(OC)c1)c1ccccc12	54
Cc1cc(Sc2nnc(N=CN(C)C)s2)c2ccccc2n1	56
CC(C)N1CCc2c(sc(N)c2C(N)=O)C1	-30*
O=[N+]([O-])c1cccnc1Sc1nccc(-c2ccco2)n1	54
O=C1C=CC(=NS(=O)(=O)c2ccc(F)cc2)C=C1	2*
CN(C)c1ccc(/C=N\NC(N)=S)c(Cl)c1	53
CN(C)S(=O)(=O)c1ccc(-c2nnc(NC(=O)c3cc(Cl)sc3Cl)o2)cc1	63
O=C(Cn1cnc2c(sc3cccc(Cl)c32)c1=O)NCc1ccc2c(c1)OCO2	62
Cc1ccc(OCC(=O)Nc2cc(-c3ccco3)nn2-c2nc(C)c(C)c(=O)[nH]2)cc1	42
COC(=O)C1=C(C)Nc2[nH]ncc2C1c1ccccc1 (stereo not given)	69
CSc1ccc(NC(=O)c2sc(-c3ccccc3)nc2C)nn1	64
CCCN1CCCc2cc(CCNS(=O)(=O)c3ccc(CC)cc3)ccc21	150
O=S(=O)(NCC1CCN(Cc2ccco2)CC1)c1ccc2c(c1)CCCC2	80
COc1ccc(/C=N\Nc2nc(-c3cccs3)cs2)cc1	61
CCOc1ccc(N2C(=O)S/C(=C\C=C\c3ccco3)C2=O)cc1	54
CC1(C)C2CC[C@]3(C)C(C(=O)C=C4[C@H]5C[C@@](C)(C(=O)O)CC[C@]5(C)CC[C@]43C)[C@@]2(C)CC[C@@H]1O (stereo not given in full)	53
COC(=O)Cn1c(=NC(=O)c2ccc(Br)s2)sc2cc(F)ccc21	65
CC(=O)Oc1ccccc1C(=O)O	50
Cc1cc(NS(=O)(=O)c2ccc(NC(=O)c3cc(Cl)ccc3[N+](=O)[O-])cc2)no1	53
Cn1nc2c(c1NC(=O)/C=C/c1cccs1)CCC2	37*
Oc1c(Cl)cc(Cl)cc1C=Nc1ccc2c(c1)COCO2	37*
O=C1c2ccc3ccccc3c2-c2cccc3cccc1c23	-54
SMILES	RMI-FANCM inh
NC(=O)C1CCN(C(=O)CCCn2nc(-c3cccs3)ccc2=O)CC1	69
CC(C)(C)[C@]1(O)CCN2C[C@H]3c4ccccc4CCc4cccc(c43)[C@@H]2C1	43*!
CC(=O)C1C(=O)c2cccc([N+](=O)[O-])c2C1=O (stereo not given)	53
Cc1ccc(N2CCN(S(=O)(=O)c3cc(Cl)ccc3Cl)CC2)c(C)c1	64
Cc1cc(C)cc(-n2c(SCc3ccccc3F)nc3c([nH]c4ccccc43)c2=O)c1	61
Cc1ccc(N/C=C(\C#N)c2nc3ccccc3[nH]2)cc1	63
Cc1cc(C)c2sc(N(Cc3ccco3)C(=O)c3cc(C)no3)nc2c1	71
Cc1nnc(SCC(=O)N2CCN(c3nnnn3-c3ccccc3)CC2)s1	71
O=C(O)c1nc2nccnc2cc1Br	17*
CN1CCN(C(CNC(=O)Nc2ccc(Cl)cc2)c2ccc3c(c2)OCO3)CC1 (stereo not given)	62
O=C(CSc1nnc2nnc3ccccc3n12)N1CCOCC1	17*
COC(=O)c1sc2ccccc2c1NC(=O)c1cc(Cl)sc1Cl	30*
O=C1NC(=Nc2ccc(Cl)cc2)SC1Cc1cccc([N+](=O)[O-])c1 (stereo not given)	62
CN(C)c1ccc(/C=C/c2ccncc2)cc1	25*
Cc1noc(-c2ccccc2)c1NC(=O)NCc1cccs1	52
CSc1nn(CC(=O)Nc2c(C)cc(C)cc2C)c(N)c1S(=O)(=O)c1ccc(C)cc1	69
Cc1nc2ccc(NC(=O)C(C)Oc3ccc4c(c3)OCO4)cc2c(=O)n1-c1ccccc1 (stereo not given)	64
CCOC(=O)c1ccc(-n2c(N)c(C(=O)NCCc3ccc(OC)c(OC)c3)sc2=S)cc1	62
CCCN1CCCc2cc(CCNC(=O)COCC)ccc21	27*
O=C(COc1ccc(Cl)cc1)NCC(c1cccs1)N1CCOCC1 (stereo not given)	55
CCOCCCNS(=O)(=O)c1cc(OC)c(C)cc1OC	64
O=C(Cc1csc(Nc2ccc(F)cc2)n1)NCc1ccc2c(c1)OCO2	64
CCCN1CCCc2cc(CCNC(=O)C(=O)NC(C)C)ccc21	67
CCOc1ccc(N=C2NC(=O)S/C2=C\C=C\c2ccccc2)cc1	66
COc1ccc(C(=O)CSc2cc(C)c(C#N)c3nc4ccccc4n23)cc1OC	30*
Cc1c2c(n3c(nc4ccccc43)c1C#N)N(C(C)c1ccccc1)CC2 (stereo not given)	79
COc1ccc(C(CNC(=O)c2c(F)cccc2F)N2CCN(C)CC2)cc1 (stereo not given)	53
COc1ccc(-c2csc(NC(=O)c3ccc(S(=O)(=O)N4CCCCC4C)cc3)n2)cc1C (stereo not given)	74
Brc1cccc2nsnc12	55
